Measured values: PubChem BioAssay AID1159580 (chemical genetic matrix, 2015)
In all, about 5,500 compounds went through this assay and about 2,000 (36%) were called active. Not shown: some 18% with an inconclusive outcome. Cut-off read from the data, not from the text of the source: active = normalized growth mostly below about 0.91 (no sharp cut-off); inconclusive = no clear call, values can overlap the other calls; inactive = mostly above about 0.92. The list shows a part of the results.

Assay: chemical genetic growth profiling, strain panel (AID 1159580);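 note: tested at 20 µM; growth read once vehicle control cultures reached saturation at 30 °C; 1 = growth at the plate median or of vehicle wells; lower values mean less growth of the strain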
Details: S. cerevisiae deletion strains, growth OD
[1] = locus YDL101C, strain DUN1, hits give low values
[2] = locus YHR030C, strain SLT2, hits give low values
[3] = locus YHR079C, strain IRE1, hits give low values
[4] = locus YJL095W, strain BCK1, hits give low values
[5] = locus YJR066W, strain TOR1, hits give low values
[6] = locus YLR113W, strain HOG1, hits give low values
[7] = locus YNL183C, strain NPR1, hits give low values
[8] = locus YOR231W, strain MKK1, hits give low values
[9] = locus YPL256C, strain CLN2, hits give low values

Measured: normalized growth

OC1CCN(c2cc(C(F)(F)F)nc3cc(Cl)cc(Cl)c23)CC1
active: [2] 0.793
inactive: locus YAR019C, strain CDC15, hits give low values 0.982 | locus YBL105C, strain PKC1, hits give low values 0.984 | locus YBR135W, strain CKS1, hits give low values 0.978 | locus YBR136W, strain MEC1, hits give low values 0.978 | locus YBR160W, strain CDC28, hits give low values 0.973 | locus YDL017W, strain CDC7, hits give low values 0.977 | locus YDL028C, strain MPS1, hits give low values 0.982 | [1] 0.976 | locus YDL108W, strain KIN28, hits give low values 0.979 | locus YDL132W, strain cdc53, hits give low values 0.969 | locus YDL214C, strain PRR2, hits give low values 0.98 | locus YDR052C, strain DBF4, hits give low values 0.989 | locus YDR054C, strain cdc34, hits give low values 0.969 | locus YDR226W, strain ADK1, hits give low values 0.973 | locus YDR477W, strain SNF1, hits give low values 0.913 | locus YER123W, strain YCK3, hits give low values 0.965 | locus YER133W, strain GLC7, hits give low values 0.971 | locus YFL009W, strain cdc4, hits give low values 0.986 | locus YFL029C, strain CAK1, hits give low values 0.984 | locus YFR003C, strain YPI1, hits give low values 0.978 | locus YFR019W, strain FAB1, hits give low values 1 | locus YFR028C, strain CDC14, hits give low values 0.979 | locus YGR040W, strain KSS1, hits give low values 0.921 | locus YGR052W, strain FMP48, hits give low values 1.1 | locus YGR092W, strain DBF2, hits give low values 0.994 | [3] 0.979 | locus YHR082C, strain KSP1, hits give low values 1.06 | locus YHR205W, strain SCH9, hits give low values 0.975 | locus YIL147C, strain SLN1, hits give low values 0.976 | [4] 0.887 | locus YJL128C, strain PBS2, hits give low values 0.989 | locus YJL157C, strain FAR1, hits give low values 0.972 | locus YJR016C, strain ILV3, hits give low values 0.984 | locus YJR066W, strain TOR1 (second series), hits give low values 0.963 | [5] 0.938 | locus YKL048C, strain ELM1, hits give low values 0.979 | locus YKL067W, strain YNK1, hits give low values 0.977 | locus YKL101W, strain HSL1, hits give low values 0.984 | locus YKL193C, strain SDS22, hits give low values 0.969 | locus YKL203C, strain TOR2, hits give low values 0.987 | [6] 0.951 | locus YLR133W, strain CKI1, hits give low values 0.976 | locus YLR403W, strain SFP1, hits give low values 0.992 | locus YML070W, strain DAK1, hits give low values 0.969 | locus YMR001C, strain CDC5, hits give low values 0.971 | locus YMR205C, strain PFK2 (second series), hits give low values 0.975 | locus YMR277W, strain FCP1, hits give low values 0.97 | locus YNL006W, strain LST8, hits give low values 0.968 | locus YNL020C, strain ARK1, hits give low values 0.972 | locus YNL161W, strain CBK1, hits give low values 0.975 | [7] 0.971 | locus YNL207W, strain RIO2, hits give low values 0.979 | locus YNL222W, strain SSU72, hits give low values 0.98 | locus YNL307C, strain MCK1 (second series), hits give low values 0.962 | locus YOL078W, strain AVO1, hits give low values 0.98 | locus YOL136C, strain PFK27, hits give low values 0.981 | locus YOR061W, strain CKA2, hits give low values 0.964 | locus YOR119C, strain RIO1, hits give low values 1.01 | [8] 0.946 | locus YOR329C, strain SCD5, hits give low values 0.986 | locus YPL031C, strain PHO85, hits give low values 0.908 | locus YPL153C, strain RAD53, hits give low values 0.937 | locus YPL204W, strain HRR25, hits give low values 0.938 | locus YPL209C, strain IPL1, hits give low values 0.971 | [9] 0.947 | locus YPR025C, strain CCL1, hits give low values 0.969 | locus YPR106W, strain ISR1, hits give low values 0.991 | locus YPR111W, strain DBF20, hits give low values 0.985 | strain NNK1, hits give low values 1 | strain TSCII, hits give low values 0.97

CC(=O)Nc1c(I)c(NC(C)=O)c(I)c(C(=O)O)c1I
inactive: [2] 0.975 | [3] 1 | [4] 0.989 | [5] 0.932 | [6] 0.977 | [7] 0.941 | [8] 0.99 | [9] 0.974

CC(=O)Nc1c(C)c(C)c(C)c(C)c1NC(C)=O
inactive: locus YAL013W, strain DEP1, hits give low values 1.01 | locus YBR229C, strain ROT2, hits give low values 1.01 | [1] 1 | locus YDL134C, strain PPH21, hits give low values 1 | locus YDR150W, strain NUM1, hits give low values 0.989 | locus YEL061C, strain CIN8, hits give low values 1.02 | locus YGR078C, strain PAC10, hits give low values 0.994 | [2] 1.14 | locus YHR087W, strain rtc3, hits give low values 0.997 | locus YJR043C, strain POL32, hits give low values 1.01 | locus YJR075W, strain HOC1, hits give low values 0.988 | locus YLR039C, strain RIC1, hits give low values 1.04 | locus YLR058C, strain SHM2 (second series), hits give low values 1.02 | locus YLR085C, strain ARP6, hits give low values 1.07 | locus YLR262C, strain YPT6, hits give low values 1.02 | locus YML094W, strain GIM5, hits give low values 1.04 | locus YMR219W, strain ESC1, hits give low values 1.02 | locus YMR263W, strain SAP30, hits give low values 1.01 | locus YNL153C, strain GIM3, hits give low values 0.995 | locus YNL298W, strain CLA4 (second series), hits give low values 1.06 | locus YNL322C, strain KRE1, hits give low values 1.01 | locus YNR030W, strain Alg12, hits give low values 1.03 | locus YPL055C, strain LGE1, hits give low values 1.03 | locus YPR135W, strain CTF4, hits give low values 1.09
active: locus YPL241C, strain CIN2, hits give low values 1.15 [resistant]
